Measurements reported in PubChem BioAssay (EPA / NIEHS).
Where “and” joins values, the source holds several entries; their conditions need not be identical. Identical values can stand only once. Results filed as inconclusive are left out. Some compounds were tested as several samples or in several runs, with calls that do not always agree. Calls of active or inactive are those of the source. Rule for the calls, unless noted: active = hit-call score of the fitted dose curve at least 0.9, where 1 is the maximum; inactive = score below 0.9.

Key:
[1] = target: Nuclear respiratory factor 1 (Homo sapiens) (UniProt Q16656); experiment: ATG_NRF1_CIS: Attagene CIS-FACTORIAL HepG2 Assay for human Nuclear Respiratory Factor 1 (NRF1) Orphan Gene (AID 2282987); details: HepG2 NRF1 cis-element reporter, Attagene multiplex; actives raise or lower the signal
Procedure, shortened: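 Cells (HepG2, transient MRTU transfection) are exposed to compound for 24 h, then RNA isolated and reporter mRNA amplified and fluorescently labelled. Fragments are separated by capillary electrophoresis; signal change is fitted bidirectionally relative to DMSO.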

[2] = ATG_NFI_CIS: Attagene CIS-FACTORIAL HepG2 Assay for human Nuclear Factor I (NFI) (AID 2282989); details: HepG2 cis-regulatory reporter, NFI response element transcription; actives raise or lower the signal
Procedure, shortened: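 HepG2 cells transiently transfected with cis-element-driven multiplexed reporter transcription units, dosed for 24 h. Reporter mRNA quantified by RT-PCR, fluorescent labelling, HpaI digestion and capillary electrophoresis; bidirectional fit versus DMSO baseline.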

[3] = target: Myc proto-oncogene protein (Homo sapiens) (UniProt P01106); experiment: ATG_Myc_CIS: Attagene CIS-FACTORIAL HepG2 Assay for human Myelocytomatosis (Myc) Proto-Oncogene Transcription Factor (AID 2282990); details: HepG2, Attagene cis-reporter transcription factor activity; actives raise or lower the signal
Procedure, shortened: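 HepG2 cells transiently transfected with multiple cis-promoter-driven reporter transcription units, so endogenous TF activity is read. After 24 h compound exposure, reporter mRNA was quantified by RT-PCR, 6-FAM labelling, HpaI digestion and capillary electrophoresis; bidirectional fit versus DMSO.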

[4] = ATG_NF_kB_CIS: Attagene CIS-FACTORIAL HepG2 Assay for human Nuclear Factor Kappa B (NF-kB) (AID 2282991); details: HepG2 Attagene cis-factorial NF-kB reporter mRNA; actives raise or lower the signal
Procedure, shortened: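 Measures mRNA induction of an NF-kB-responsive cis-element reporter in HepG2 cells transfected with multiple reporter units, sampled 24 h post-dosing; quantified by fluorescence after RT-PCR and capillary electrophoresis, fitted for activation or inhibition against DMSO.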

[5] = ATG_Oct_MLP_CIS: Attagene CIS-FACTORIAL HepG2 Assay for human Octamer-Binding Transcription Factor (Oct) (AID 2282993); details: HepG2 Attagene cis-factorial Oct reporter, mRNA; actives raise or lower the signal
Procedure, shortened: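 HepG2 cells transiently transfected with cis-promoter-driven multiplexed reporter transcription units, dosed for 24 h. Reporter mRNA quantified by RT-PCR, fluorescent labelling, HpaI digestion and capillary electrophoresis; bidirectional fits versus DMSO baseline.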

[6] = target: Cellular tumor antigen p53 (Homo sapiens) (UniProt P04637); experiment: ATG_p53_CIS: Attagene CIS-FACTORIAL HepG2 Assay for human p53 Transcription Factor (AID 2282994); details: HepG2 p53 cis-element reporter, Attagene mRNA; actives raise or lower the signal
Procedure, shortened: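 HepG2 cells transiently transfected with multiplexed cis-regulated reporter transcription units read endogenous TF activity. After 24 h compound exposure, reporter mRNA was quantified by RT-PCR, fluorescent labelling, HpaI digestion and capillary electrophoresis; bidirectional fits versus DMSO baseline.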

[7] = BSK_3C_TissueFactor: BioMAP Diversity Plus: 3C Assay for Tissue Factor Biomarker Activity (AID 2282997); details: BioMAP 3C HUVEC, tissue factor biomarker readout; actives raise or lower the signal
Procedure, shortened: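 HUVEC were treated 24 h, then surface tissue factor measured by ELISA and fitted bidirectionally against DMSO. Parallel SRB total-protein staining assessed overt cytotoxicity at the same time point.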

[8] = BSK_3C_uPAR: BioMAP Diversity Plus: 3C Assay for Urokinase-type plasminogen activator receptor (uPAR) Biomarker Activity (AID 2282998); details: BioMAP 3C HUVEC, uPAR biomarker ELISA; actives raise or lower the signal
Procedure, shortened: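 Human umbilical vein endothelial primary cells were exposed to test chemical for 24 h. Cell-surface uPAR was then quantified by ELISA, and responses were fitted bidirectionally against DMSO as negative control and baseline.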

[9] = BSK_3C_VCAM1: BioMAP Diversity Plus: 3C Assay for Vascular cell adhesion molecule 1 (VCAM1) Biomarker Activity (AID 2282999); details: BioMAP 3C HUVEC, VCAM1 ELISA, cytokine-stimulated; actives raise or lower the signal
Procedure, shortened: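 Human umbilical vein endothelial cells were dosed with compound for 24 h, after which cell-surface VCAM-1 was quantified by ELISA. Bidirectional curve fitting used DMSO as negative control and activity baseline.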

[10] = BSK_4H_Eotaxin3: BioMAP Diversity Plus: 4H Assay for Eotaxin 3 Biomarker Activity (AID 2283000); details: primary human endothelial cells (HUVEC); actives raise or lower the signal
Procedure, shortened: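 Eotaxin-3 (CCL26) levels were measured by ELISA in HUVEC primary cultures 24 h post-dosing. Gain or loss of signal was fitted in both directions, with DMSO serving as baseline and negative control.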

[11] = target: human Peroxisome Proliferator-activated Receptor alpha (PPARa), PPARA (gene 5465) (UniProt Q07869); experiment: ATG_PPARa_TRANS: Attagene TRANS-FACTORIAL HepG2 Assay for human Peroxisome Proliferator-activated Receptor alpha (PPARa) (AID 2283001; active = hit-call score of the fitted dose curve at least 0.9, where 1 is the maximum)
Procedure, shortened: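 Gain-of-signal endpoint: reporter mRNA induction relative to DMSO, detected by fluorescent RT-PCR and capillary electrophoresis. HepG2 cells transiently carried GAL4-UAS-driven reporter units plus NR-Gal4 fusion; exposure lasted 24 h.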

[12] = target: human Peroxisome Proliferator-activated Receptor delta (PPARd), PPARD (gene 5467) (UniProt Q03181); experiment: ATG_PPARd_TRANS: Attagene TRANS-FACTORIAL HepG2 Assay for human Peroxisome Proliferator-activated Receptor delta (PPARd) (AID 2283002; active = hit-call score of the fitted dose curve at least 0.9, where 1 is the maximum)
Procedure, shortened: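 HepG2 cells transiently transfected with multiplexed GAL4-UAS reporter units and exogenous chimeric NR-Gal4 proteins; 24 h compound exposure. Reporter mRNA measured by RT-PCR, 6-FAM labelling, HpaI digestion and capillary electrophoresis; gain of signal versus DMSO.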

[13] = read-out: Intercellular Adhesion Molecule 1 (ICAM1), ICAM1 (gene 3383); experiment: BSK_3C_ICAM1: BioMAP Diversity Plus: 3C Assay for Intercellular Adhesion Molecule 1 (ICAM1) Biomarker Activity (AID 2283003); details: primary human endothelial cells (HUVEC); actives raise or lower the signal
Procedure, shortened: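 ICAM-1 levels measured by ELISA after HUVEC cultures in the 3C system had been dosed for 24 h. Gain or loss of signal relative to DMSO was fitted in both directions.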

[14] = BSK_3C_Proliferation: Cell Proliferation Assessment in the BioMAP Diversity Plus: 3C Assay (AID 2283006); details: primary human endothelial cells (HUVEC);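 for AC50: potency may reflect either rise or fall in cell number versus DMSO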
Procedure, shortened: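 Read-out is total protein by SRB absorbance at 560 nm, taken as a proxy for relative cell number. Primary human umbilical vein endothelium cultured below confluence was dosed for 48 h, TCA-fixed and SRB-stained; curves were fitted bidirectionally versus DMSO.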

[15] = target: Peroxisome proliferator-activated receptor gamma (Homo sapiens) (UniProt P37231); experiment: ATG_PPARg_TRANS: Attagene TRANS-FACTORIAL HepG2 Assay for human Peroxisome Proliferator-activated Receptor-gamma (PPARg) (AID 2283007; active = hit-call score of the fitted dose curve at least 0.9, where 1 is the maximum)
Procedure, shortened: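 Gain-of-signal endpoint relative to DMSO, derived from reporter mRNA levels quantified by RT-PCR and capillary electrophoresis. Cells were HepG2 transiently expressing a chimeric NR-Gal4 construct with GAL4-UAS reporters, exposed to chemicals for 24 h.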

[16] = target: Nuclear receptor subfamily 1 group I member 2 (Homo sapiens) (UniProt O75469); experiment: ATG_PXR_TRANS: Attagene TRANS-FACTORIAL HepG2 Assay for human Pregnane X Receptor (PXR) (AID 2283008; active = hit-call score of the fitted dose curve at least 0.9, where 1 is the maximum)
Procedure, shortened: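 HepG2 cells transiently transfected with multiple reporter units, here a PXR-GAL4 chimera driving a GAL4-UAS reporter; 24 h compound exposure. Reporter mRNA measured by RT-PCR, FAM labelling and capillary electrophoresis; gain of signal fitted against DMSO baseline.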

[17] = target: human Retinoic Acid Receptor gamma (RARg), RARG (gene 5916) (UniProt P13631); experiment: ATG_RARg_TRANS: Attagene TRANS-FACTORIAL HepG2 Assay for human Retinoic Acid Receptor gamma (RARg) (AID 2283009; active = hit-call score of the fitted dose curve at least 0.9, where 1 is the maximum)
Procedure, shortened: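 Transient transfection of HepG2 with multi-reporter constructs, then 24 h chemical treatment. Total RNA isolated, reverse-transcribed, PCR-amplified, fluorescently labelled and resolved by capillary electrophoresis; activity scored as mRNA induction versus DMSO.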

[18] = ATG_NRF2_ARE_CIS: Attagene CIS-FACTORIAL HepG2 Assay for human Nuclear Factor Erythroid 2 Related Factor 2 (NFR2) response to Antioxidant Response Elements (ARE) (AID 2282992); details: HepG2 Attagene ARE/NRF2 reporter, transcription factor activity; actives raise or lower the signal;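 for AC50: reporter mRNA level measured by RT-PCR and capillary electrophoresis fluorescence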
Procedure, shortened: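 HepG2 cells transiently transfected with multiplexed cis-regulated reporter transcription units measure endogenous transcription factor activity. Reporter mRNA at 24 h is quantified by RT-PCR, fluorescent labelling and capillary electrophoresis, with bidirectional fitting relative to DMSO.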

[19] = target: human Retinoic Acid Receptor beta (RARb), RARB (gene 5915) (UniProt P10826); experiment: ATG_RARb_TRANS: Attagene TRANS-FACTORIAL HepG2 Assay for human Retinoic Acid Receptor beta (AID 2283004; active = hit-call score of the fitted dose curve at least 0.9, where 1 is the maximum)
Procedure, shortened: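 HepG2 cells were transiently transfected with GAL4-UAS reporter units that report activity of exogenous chimeric NR-Gal4 proteins, then exposed to compound for 24 h. Reporter mRNA was quantified by RT-PCR with capillary electrophoresis fluorescence, as gain of signal over DMSO.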

[20] = target: Retinoic acid receptor alpha (Homo sapiens) (UniProt P10276); experiment: ATG_RARa_TRANS: Attagene TRANS-FACTORIAL HepG2 Assay for human Retinoic Acid Receptor alpha (RARa) (AID 2283005; active = hit-call score of the fitted dose curve at least 0.9, where 1 is the maximum)
Procedure, shortened: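 HepG2 cells transiently transfected with multiple reporter units expressing chimeric RARα-GAL4 fusion, with GAL4-UAS-driven reporters. After 24 h compound exposure, reporter mRNA induction quantified by RT-PCR and capillary electrophoresis with fluorescent labeling; gain-of-signal fitted relative to DMSO control.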

Measured: AC50

Sequence of human Peroxisome Proliferator-activated Receptor delta (PPARd), PPARD (gene 5467) (Q03181 whole entry, looked up, the tested form may be a part): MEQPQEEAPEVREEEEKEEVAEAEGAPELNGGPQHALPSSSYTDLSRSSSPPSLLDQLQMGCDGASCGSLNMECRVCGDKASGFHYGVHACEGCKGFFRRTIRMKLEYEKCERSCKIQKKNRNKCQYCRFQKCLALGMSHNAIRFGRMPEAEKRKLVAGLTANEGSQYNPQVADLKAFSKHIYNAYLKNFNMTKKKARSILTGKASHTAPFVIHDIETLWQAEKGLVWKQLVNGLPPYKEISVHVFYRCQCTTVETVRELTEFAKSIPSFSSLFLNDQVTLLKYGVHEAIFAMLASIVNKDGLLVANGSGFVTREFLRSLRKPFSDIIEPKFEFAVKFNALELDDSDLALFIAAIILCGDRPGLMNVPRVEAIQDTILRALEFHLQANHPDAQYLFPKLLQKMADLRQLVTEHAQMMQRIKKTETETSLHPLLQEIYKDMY
Sequence of human Retinoic Acid Receptor beta (RARb), RARB (gene 5915) (P10826 whole entry, looked up, the tested form may be a part): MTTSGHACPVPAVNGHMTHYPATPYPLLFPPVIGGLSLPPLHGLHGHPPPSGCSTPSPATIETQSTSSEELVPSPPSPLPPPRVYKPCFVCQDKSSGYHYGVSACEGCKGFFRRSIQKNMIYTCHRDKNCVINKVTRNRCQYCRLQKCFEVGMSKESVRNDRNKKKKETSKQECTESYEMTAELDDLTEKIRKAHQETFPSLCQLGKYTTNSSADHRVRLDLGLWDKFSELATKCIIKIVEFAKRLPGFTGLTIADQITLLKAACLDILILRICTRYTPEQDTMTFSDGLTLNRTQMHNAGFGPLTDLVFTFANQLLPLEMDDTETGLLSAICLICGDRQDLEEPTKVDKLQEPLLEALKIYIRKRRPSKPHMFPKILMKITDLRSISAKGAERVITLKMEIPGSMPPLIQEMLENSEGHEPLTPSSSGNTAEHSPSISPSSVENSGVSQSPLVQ
Sequence of Nuclear respiratory factor 1 (Homo sapiens) (Q16656 whole entry, looked up, the tested form may be a part): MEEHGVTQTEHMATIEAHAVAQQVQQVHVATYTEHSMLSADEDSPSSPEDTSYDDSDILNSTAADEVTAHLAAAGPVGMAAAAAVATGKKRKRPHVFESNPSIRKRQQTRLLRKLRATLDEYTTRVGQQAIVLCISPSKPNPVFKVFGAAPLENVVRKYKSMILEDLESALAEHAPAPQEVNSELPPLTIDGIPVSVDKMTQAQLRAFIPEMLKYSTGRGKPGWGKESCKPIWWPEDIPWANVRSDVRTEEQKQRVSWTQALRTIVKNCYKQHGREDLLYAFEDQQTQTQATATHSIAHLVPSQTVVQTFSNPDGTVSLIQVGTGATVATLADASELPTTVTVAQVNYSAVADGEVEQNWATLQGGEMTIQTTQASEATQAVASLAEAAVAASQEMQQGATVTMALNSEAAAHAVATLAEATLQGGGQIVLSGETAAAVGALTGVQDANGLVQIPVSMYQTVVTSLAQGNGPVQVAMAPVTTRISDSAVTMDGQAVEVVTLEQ
Sequence of Nuclear receptor subfamily 1 group I member 2 (Homo sapiens) (O75469 whole entry, looked up, the tested form may be a part): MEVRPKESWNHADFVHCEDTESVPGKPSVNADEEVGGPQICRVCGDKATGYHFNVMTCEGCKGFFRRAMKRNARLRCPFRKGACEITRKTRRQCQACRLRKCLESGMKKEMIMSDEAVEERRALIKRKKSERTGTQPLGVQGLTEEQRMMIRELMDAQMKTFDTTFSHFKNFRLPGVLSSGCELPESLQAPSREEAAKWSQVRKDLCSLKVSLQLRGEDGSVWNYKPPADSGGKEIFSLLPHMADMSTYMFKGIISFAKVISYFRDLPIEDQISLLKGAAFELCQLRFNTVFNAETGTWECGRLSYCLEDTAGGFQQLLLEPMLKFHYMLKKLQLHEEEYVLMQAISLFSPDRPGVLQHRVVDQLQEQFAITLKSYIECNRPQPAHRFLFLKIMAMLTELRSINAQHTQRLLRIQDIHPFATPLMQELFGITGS
Sequence of Cellular tumor antigen p53 (Homo sapiens) (P04637 whole entry, looked up): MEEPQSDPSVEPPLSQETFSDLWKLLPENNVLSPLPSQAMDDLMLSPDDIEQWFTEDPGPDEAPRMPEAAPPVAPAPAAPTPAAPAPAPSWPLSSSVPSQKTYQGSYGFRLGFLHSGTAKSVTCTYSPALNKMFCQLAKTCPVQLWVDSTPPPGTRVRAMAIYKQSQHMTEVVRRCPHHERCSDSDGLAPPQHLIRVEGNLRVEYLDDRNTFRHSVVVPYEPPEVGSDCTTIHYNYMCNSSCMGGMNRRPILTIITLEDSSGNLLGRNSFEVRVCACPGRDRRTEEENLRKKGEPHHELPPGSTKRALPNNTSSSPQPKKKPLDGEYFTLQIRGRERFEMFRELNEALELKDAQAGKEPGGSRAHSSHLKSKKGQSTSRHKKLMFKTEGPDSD
Sequence of Myc proto-oncogene protein (Homo sapiens) (P01106 whole entry, looked up): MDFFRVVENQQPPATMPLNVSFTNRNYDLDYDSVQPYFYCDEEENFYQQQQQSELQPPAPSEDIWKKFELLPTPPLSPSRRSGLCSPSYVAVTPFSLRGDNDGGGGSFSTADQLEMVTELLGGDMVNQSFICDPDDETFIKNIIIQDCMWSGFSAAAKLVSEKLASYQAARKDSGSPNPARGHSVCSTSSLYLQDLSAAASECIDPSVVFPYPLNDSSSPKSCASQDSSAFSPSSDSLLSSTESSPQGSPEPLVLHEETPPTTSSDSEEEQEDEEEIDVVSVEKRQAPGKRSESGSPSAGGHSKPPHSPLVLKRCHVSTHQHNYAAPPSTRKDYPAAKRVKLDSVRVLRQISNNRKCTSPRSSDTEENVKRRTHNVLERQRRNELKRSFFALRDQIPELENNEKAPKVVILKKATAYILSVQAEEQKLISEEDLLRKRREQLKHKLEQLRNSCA
Sequence of Peroxisome proliferator-activated receptor gamma (Homo sapiens) (P37231 whole entry, looked up, the tested form may be a part): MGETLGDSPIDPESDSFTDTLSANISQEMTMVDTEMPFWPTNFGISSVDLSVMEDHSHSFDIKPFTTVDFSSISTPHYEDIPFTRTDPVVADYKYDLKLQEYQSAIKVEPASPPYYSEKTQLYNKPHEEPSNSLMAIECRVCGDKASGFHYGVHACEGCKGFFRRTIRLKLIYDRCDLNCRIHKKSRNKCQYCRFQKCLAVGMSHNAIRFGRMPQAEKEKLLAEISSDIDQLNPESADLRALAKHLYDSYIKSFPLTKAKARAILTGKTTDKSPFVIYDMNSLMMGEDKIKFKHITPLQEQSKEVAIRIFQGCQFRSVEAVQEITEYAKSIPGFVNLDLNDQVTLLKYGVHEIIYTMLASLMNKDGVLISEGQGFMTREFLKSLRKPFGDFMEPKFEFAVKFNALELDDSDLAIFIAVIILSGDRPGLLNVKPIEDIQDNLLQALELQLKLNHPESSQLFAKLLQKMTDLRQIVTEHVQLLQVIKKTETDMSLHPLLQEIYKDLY
Sequence of human Retinoic Acid Receptor gamma (RARg), RARG (gene 5916) (P13631 whole entry, looked up): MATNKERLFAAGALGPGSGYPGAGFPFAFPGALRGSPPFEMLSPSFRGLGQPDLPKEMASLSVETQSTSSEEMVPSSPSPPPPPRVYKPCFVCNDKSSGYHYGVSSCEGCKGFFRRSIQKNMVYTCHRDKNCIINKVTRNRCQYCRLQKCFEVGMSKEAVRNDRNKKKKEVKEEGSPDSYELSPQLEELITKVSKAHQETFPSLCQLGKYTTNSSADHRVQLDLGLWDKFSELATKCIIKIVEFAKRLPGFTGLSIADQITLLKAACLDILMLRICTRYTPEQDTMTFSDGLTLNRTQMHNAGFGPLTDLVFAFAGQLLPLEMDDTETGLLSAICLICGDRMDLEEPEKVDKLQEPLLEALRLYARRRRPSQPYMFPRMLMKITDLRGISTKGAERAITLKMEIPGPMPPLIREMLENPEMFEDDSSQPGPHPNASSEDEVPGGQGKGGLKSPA
Sequence of Retinoic acid receptor alpha (Homo sapiens) (P10276 whole entry, looked up, the tested form may be a part): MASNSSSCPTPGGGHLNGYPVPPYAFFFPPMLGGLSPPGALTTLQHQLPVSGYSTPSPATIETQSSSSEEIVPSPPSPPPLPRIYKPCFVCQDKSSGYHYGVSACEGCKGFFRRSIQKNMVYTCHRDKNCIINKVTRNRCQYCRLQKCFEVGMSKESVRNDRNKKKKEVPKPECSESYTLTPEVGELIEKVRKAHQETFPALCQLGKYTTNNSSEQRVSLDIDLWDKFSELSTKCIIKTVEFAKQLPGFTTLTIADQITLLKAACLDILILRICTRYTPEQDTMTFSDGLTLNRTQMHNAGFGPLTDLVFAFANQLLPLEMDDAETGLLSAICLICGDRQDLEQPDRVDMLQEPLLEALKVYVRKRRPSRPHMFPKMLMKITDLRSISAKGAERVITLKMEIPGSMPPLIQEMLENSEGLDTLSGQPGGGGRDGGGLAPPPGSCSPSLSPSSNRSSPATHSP
Sequence of human Peroxisome Proliferator-activated Receptor alpha (PPARa), PPARA (gene 5465) (Q07869 whole entry, looked up, the tested form may be a part): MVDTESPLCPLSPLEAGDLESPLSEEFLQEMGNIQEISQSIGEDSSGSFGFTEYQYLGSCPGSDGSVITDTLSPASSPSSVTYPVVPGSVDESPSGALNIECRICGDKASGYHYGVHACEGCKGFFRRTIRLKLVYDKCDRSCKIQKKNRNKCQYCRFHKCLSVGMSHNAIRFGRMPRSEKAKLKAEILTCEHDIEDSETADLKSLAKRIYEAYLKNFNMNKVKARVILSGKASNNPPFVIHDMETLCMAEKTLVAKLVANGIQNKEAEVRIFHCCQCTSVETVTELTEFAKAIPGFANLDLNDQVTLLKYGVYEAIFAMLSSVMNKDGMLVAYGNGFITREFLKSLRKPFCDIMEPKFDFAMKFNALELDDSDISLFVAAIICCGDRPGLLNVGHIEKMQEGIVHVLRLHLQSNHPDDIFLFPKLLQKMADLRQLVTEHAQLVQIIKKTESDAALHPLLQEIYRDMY

C=CC(=O)OCC(CC)(COC(=O)C=C)COC(=O)C=C
active: [4] 5.65 µM | [5] 25.5 µM | [7] 1.5 µM | [8] 3.57 µM | [9] 2.55 µM | [10] 2.41 µM | [13] 2.71 µM | [14] 1.7 µM | [15] 24.3 µM | [16] 793 nM
inactive: [1] | [2] | [3] | [6] | [11] | [12] | [17]

c1ccc(OP(Oc2ccccc2)Oc2ccccc2)cc1
not listed: [11] | [12] | [17] | [19] | [20]
inactive: all other assays above

O=C(O)C=CC(F)(C(F)(F)F)C(F)(F)F
not listed: [11] | [19] | [20]
inactive: all other assays above

COC(=O)C(F)(F)C(F)(F)OC(F)(C(F)(F)F)C(F)(F)OC(F)=C(F)F (centres undefined)
active: [18] 4.38 µM and 10.3 µM and 5.16 µM | [6] 12.7 µM | [12] 15.4 µM | [15] 124 nM and 241 nM and 127 nM | [16] 6.57 µM and 19.5 µM and 5.88 µM
inactive: [1] | [2] | [3] | [4] | [5] | [6] | [7] | [8] | [9] | [10] | [12] | [13] | [19] | [14]

CCNc1nc(Cl)nc(NC(C)(C)C)n1
active: [16] 4350 nM
not listed: [6] | [10] | [11]
inactive: all other assays above

CCOP(=S)(OCC)SCn1nnc2ccccc2c1=O
active: [1] 58.6 µM | [18] 1.6 µM | [7] 10.7 µM | [15] 28.5 µM | [16] 716 nM
not listed: [11] | [12] | [17] | [19] | [20]
inactive: all other assays above

CCC(C)(C)c1ccc(O)cc1
active: [18] 33.4 µM | [16] 7920 nM
not listed: [10] | [11] | [12] | [17] | [19] | [20]
inactive: all other assays above

O=P(OCC(Br)CBr)(OCC(Br)CBr)OCC(Br)CBr (centres undefined)
active: [1] 18.6 µM | [18] 23.4 µM | [8] 17.4 µM | [9] 17.4 µM | [14] 11.9 µM | [15] 2.68 µM | [16] 224 nM
not listed: [10] | [11] | [17] | [19] | [20]
inactive: all other assays above

COC(N)=O
inactive: [1] | [2] | [3] | [4] | [18] | [5] | [12] | [15]

[N-]=[N+]=[N-]
active: [3] 100 µM
not listed: [6] | [10] | [11] | [15] | [16] | [17] | [19] | [20]
inactive: all other assays above

ClC(Cl)c1ccccc1
not listed: [6] | [10] | [15] | [17] | [19]
inactive: all other assays above

CCCCCCCc1ccc(O)cc1
active: [18] 14.1 µM and 7.28 µM and 7.2 µM | [7] 38 µM | [8] 38.2 µM | [9] 35.1 µM | [13] 37.3 µM | [14] 14.3 µM | [15] 24.3 µM | [16] 11100 nM
inactive: [1] | [2] | [3] | [4] | [18] | [5] | [12] | [19] | [20] | [15] | [16] | [17]

CCOP(=S)(Oc1ccc([N+](=O)[O-])cc1)c1ccccc1 (centres undefined)
active: [18] 7.75 µM | [14] 13.5 µM | [16] 1200 nM
not listed: [6] | [11] | [17] | [19] | [20]
inactive: all other assays above

CC(C)(C)c1ccccc1OP(=O)(Oc1ccccc1)Oc1ccccc1
inactive: [1] | [2] | [3] | [4] | [5] | [6] | [12]
active: [18] 19.8 µM | [7] 20 µM | [8] 20 µM | [9] 28.6 µM | [13] 31.9 µM | [14] 20 µM | [15] 3.63 µM | [16] 156 nM
